# VP16 counter = VP16 counterscreen qHTS for inhibitors of ROR gamma transcriptional activity; Drosophila S2 Gal4-VP16 UAS-luciferase, luminescence, 20 h; AID 2546, 2010; Potency, µM (doses to about 53.6 µM), for the others: at the top dose activity, negative = inhibition, actives largely listed as inhibitors; actives 3.5% (n = 310,000);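 further: Gal4-VP16 expression switched on by copper sulfate through the metallothionein promoter; potency means the concentration at half of the fitted maximal effect; nearly all actives have a fitted effect of over 50% in size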
# IL1B secr inh = qHTS for Inhibitors of Inflammasome Signaling: IL-1-beta AlphaLISA Primary Screen; actives 4.7% (n = 360,000); AID 743279, 2014; THP-1 LPS/ATP IL-1B secretion, AlphaLISA, 16 h; stronger effect = lower value; activity change, % at 57.5 µM; in the data active means activity change below about -50%; inconclusive means mostly about -30% to -49%
#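 Secreted IL-1B measured by AlphaLISA bead assay after 16 h compound exposure of THP-1 cells; compounds (final up to 57.5 uM) added 1 h before LPS (250 ng/mL) and ATP (1.25 mM) stimulation; lower signal means less secretion.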
# TDP1 cell CPT = qHTS for Inhibitors of human tyrosyl-DNA phosphodiesterase 1 (TDP1): qHTS in cells in presence of CPT | chicken DT40 Tdp1-/-;hTDP1 cells + 20 nM CPT, ATP luminescence, 48 h | Potency, µM (titrated, usually from 46.2 µM), for inactives: at the top dose activity change, negative = growth inhibition, most hits filed as inhibitors | actives 12% (n = 420,000); further: potency means the concentration at half of the fitted maximal effect; nearly all actives have a fitted effect of over 55% in size
#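 Cell growth measured by CellTiter-Glo luminescence after a minimum 48 h, 37 C compound exposure with 20 nM CPT in Tdp1-knockout DT40 cells stably expressing hTDP1, seeded 400/well; qHTS titration format.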
# LDHA inh = qHTS assay for inhibitors of human lactate dehydrogenase. L-lactate dehydrogenase A chain (Homo sapiens), P00338. purified LDHA, NADH/diaphorase-resazurin fluorescence; stronger effect = lower value. activity change, % (values are at about 110 or 230 µM). actives 0.15% (n = 480,000). AID 1347041, 2019; in the data active means activity change below about -30%; inconclusive means mostly about -25% to -30%;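 further: plate controls were DMSO wells for no effect and wells without enzyme for full effect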
#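 Remaining NADH was detected by diaphorase (0.133 mg/mL) converting 37 µM resazurin to fluorescent resorufin, read at 0 and 20 minutes. The preceding 5-minute room-temperature reaction used 2 nM LDHA, 0.2 mM sodium pyruvate and 0.06 mM NADH at pH 7.4.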
# RORgamma inh = qHTS for inhibitors of ROR gamma transcriptional activity | actives 5.4% (n = 310,000) | Drosophila S2 Gal4-RORgamma UAS-luciferase reporter, 20 h | Nuclear receptor ROR-gamma (Mus musculus), P51450 | Potency, µM (titrated, usually from 53.6 µM), inactives show at the highest dose activity change, negative = inhibition, most hits filed as inhibitors; further: potency means the concentration at half of the fitted maximal effect; nearly all actives have a fitted effect of over 60% in size
# Target sequence (P51450 whole entry, looked up, the tested form may be a part): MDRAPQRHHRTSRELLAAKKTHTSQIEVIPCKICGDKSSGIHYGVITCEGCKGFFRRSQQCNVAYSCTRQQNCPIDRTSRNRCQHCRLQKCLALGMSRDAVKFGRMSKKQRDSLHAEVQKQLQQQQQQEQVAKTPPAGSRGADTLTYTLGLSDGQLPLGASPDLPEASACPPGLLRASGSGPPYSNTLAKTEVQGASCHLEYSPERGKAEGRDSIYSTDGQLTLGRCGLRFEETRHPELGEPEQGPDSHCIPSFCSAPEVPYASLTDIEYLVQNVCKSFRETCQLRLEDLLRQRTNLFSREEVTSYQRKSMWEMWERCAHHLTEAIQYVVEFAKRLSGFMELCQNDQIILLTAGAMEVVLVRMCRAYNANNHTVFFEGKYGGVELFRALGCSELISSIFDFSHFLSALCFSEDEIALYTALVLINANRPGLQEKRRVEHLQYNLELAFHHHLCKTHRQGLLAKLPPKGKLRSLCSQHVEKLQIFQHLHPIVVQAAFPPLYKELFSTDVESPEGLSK
#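 In this cell-based reporter format, copper sulfate (700 uM final) drives Gal4–ROR gamma fusion expression from a metallothionein promoter in Drosophila Schneider cells; compounds preincubated 1 hr, reporter read after 20 hr at ambient temperature.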
# TDP1 cell noCPT = qHTS for Inhibitors of human tyrosyl-DNA phosphodiesterase 1 (TDP1): qHTS in cells in absence of CPT. DT40 Tdp1-/- hTDP1 cells, no CPT, ATP luminescence, 48 h. Potency, µM (series often up to 46.2 µM), without a hit: at the top dose activity change, negative = growth inhibition, most hits filed as inhibitors. actives 15% (n = 420,000). AID 686978, 2013; further: potency means the concentration at half of the fitted maximal effect; nearly all actives have a fitted effect of over 55% in size
#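 Growth of hTDP1-complemented DT40 Tdp1-knockout cells is measured by ATP luminescence after at least 48 hr compound exposure at 37 °C, with DMSO substituting for the 20 nM CPT used in the parallel screen.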
# Numbers without * were called inactive; ? = inconclusive; / = not tested or not shown. This is a sample that favours compounds with a hit; in the whole collection about 18% have one here. Unless noted, the call rests on the fitted dose curve; in most records, active means well fitted curve in the direction sought with a large enough effect; inconclusive means small, poorly fitted or top-dose-only effect, or another doubt; inactive means no such curve, though single readings can be large; an effect the other way counts as inactive or inconclusive. Unless noted, on the % scale 0 is the no-effect control and ±100 the full control effect.
SMILES,VP16 counter,IL1B secr inh,TDP1 cell CPT,LDHA inh,RORgamma inh,TDP1 cell noCPT
CC(C)(C)NC(=O)CN(C(=O)Cn1nnc(-c2ccc(Cl)cc2)n1)C1CCN(Cc2ccccc2)CC1,0%,-82*,?,-3,6%,21µM*
COc1ccc(N2CCN(Cc3nc4scc(-c5cccs5)c4c(=O)[nH]3)CC2)cc1,-1%,-69*,-8%,-2,?,?
COc1ccc(-c2cc(C(=O)NC(C)(CO)CO)c3ccccc3n2)cc1,/,/,/,2,/,/
O=C(C1CC1)N1CCN(c2nc3ccc(F)cc3s2)CC1,/,/,?,-7,/,?
Cc1cc(O)c(-c2cc(C(=O)Nc3ccc(S(=O)(=O)N4CCOCC4)cc3)[nH]n2)cc1C,?,-105*,?,-8,-3%,18µM*
COc1ccc(CN(Cc2cccc(C#N)c2)C2CC2)cc1,/,/,/,-4,/,/
CCOC(=O)c1cc(-c2ccccc2)sc1NC(=O)c1ccc(OC)c(OC)c1,-14%,-3,13µM*,-5,13%,?
Oc1ccccc1/C=N/NC(=S)NC1CC2CC1C1C=CCC21 (stereo not given),11µM*,?,3.7µM*,-1,8.9µM*,4.1µM*
C=CCn1c(COc2cccc(C)c2C)nnc1SCC(=O)N1CCN(c2ccccc2)CC1,?,-55*,?,3,?,?
Cc1ccc(S(=O)(=O)NCC(c2ccco2)N2CCc3ccccc32)cc1 (stereo not given),/,?,?,3,/,?
CCCCCCCn1c(Br)nc2c1c(=O)n(C)c(=O)n2C,/,/,/,1,/,/
Cc1ccc(-c2noc(CN3CCCC3c3cccn3C)n2)cc1 (stereo not given),/,/,/,10,/,/
O=C(NNC(=O)c1cccc([N+](=O)[O-])c1)c1ccncc1,7%,9,0%,-3,1%,-2%
CN(/N=C/c1cc(Br)cc(Br)c1O)c1cccc(C(F)(F)F)n1,?,-10,7.3µM*,4,-41%,16µM*
CC(=O)c1ccc(NC(=O)C2(c3ccc(Br)cc3)CCCC2)cc1,/,/,/,-2,/,/
O=C(CN1CCCCC1)Nc1oc2ccccc2c(=O)c1-c1ccccc1,/,/,/,-10,/,/
CCOc1ccc(-c2nnc3ccc(SCc4ccc(C(=O)OC)o4)nn23)cc1,?,-15,?,1,-5%,16µM*
CCOc1cc(/C=N/Nc2nc(-c3cccs3)c(NC(C)=O)s2)ccc1O,-2%,-60*,-3%,14,-5%,13µM*
CC1(C(=O)NCc2ccco2)CCN1C(=O)C1(c2ccccc2)CC1 (stereo not given),/,-107*,4.6µM*,-1,/,5.2µM*
CCCCc1n(CC(=O)c2ccc(Cl)cc2)c2ccccc2[n+]1C,3%,-68*,6.5µM*,0,49%,6.5µM*
CC(C)N(C)C1=CC(=O)C(N(C)C(C)C)=CC1=O,/,-11,23µM*,30,/,?
O=C(O)c1ccc(COc2cccc(/C=N/O)c2)cc1,/,/,/,-5,/,/
NS(=O)(=O)c1ccc(O)c(NC(=O)c2ccc([N+](=O)[O-])o2)c1,7%,-61*,?,-3,1%,?
Cc1ccc(-c2ccsc2C(=O)N2CCN(S(=O)(=O)c3ccc(F)c(F)c3)CC2)cc1,/,/,/,8,/,/
CCCn1c(SCc2ccc(Cl)cc2)nc2c1c(=O)[nH]c(=O)n2C,-4%,-10,?,-3,15%,16µM*
CCC(Cc1ccccc1)NC(=O)c1csc2c1CCCCC2 (stereo not given),/,/,13µM*,-8,/,?
Cc1cc(NC(=O)c2ccc(C#N)cc2)n(-c2ccccn2)n1,-11%,0,-19%,-4,21%,?
CC(C)Oc1ccc(CNC(=O)C2CCN(C(=O)N3CCOc4ccccc43)CC2)cc1,-2%,17,?,-4,8%,?
